# Results reported in PubChem BioAssay (EPA / NIEHS).
# Results filed as inconclusive are left out. Calls of active or inactive are those of the source. How the source made its calls, unless noted: active means hit-call score of the fitted dose curve at least 0.9, where 1 is the maximum; inactive means score below 0.9.
# Legend:
# [1] = ATG_NFI_CIS: Attagene CIS-FACTORIAL HepG2 Assay for human Nuclear Factor I (NFI) (AID 2282989); settings: HepG2 cis-regulatory reporter, NFI response element transcription; actives raise or lower the signal
# Outline: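 Multiplexed cis-reporter system in human HepG2 cells reports native TF activity as reporter mRNA induction 24 h post-dose. Fragments labelled with 6-FAM, HpaI-digested and resolved by capillary electrophoresis; activity fitted both directions versus DMSO.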
# [2] = target: Myc proto-oncogene protein (Homo sapiens) (UniProt P01106); experiment: ATG_Myc_CIS: Attagene CIS-FACTORIAL HepG2 Assay for human Myelocytomatosis (Myc) Proto-Oncogene Transcription Factor (AID 2282990); settings: HepG2, Attagene cis-reporter transcription factor activity; actives raise or lower the signal
# Sequence of Myc proto-oncogene protein (Homo sapiens) (P01106 whole entry, looked up): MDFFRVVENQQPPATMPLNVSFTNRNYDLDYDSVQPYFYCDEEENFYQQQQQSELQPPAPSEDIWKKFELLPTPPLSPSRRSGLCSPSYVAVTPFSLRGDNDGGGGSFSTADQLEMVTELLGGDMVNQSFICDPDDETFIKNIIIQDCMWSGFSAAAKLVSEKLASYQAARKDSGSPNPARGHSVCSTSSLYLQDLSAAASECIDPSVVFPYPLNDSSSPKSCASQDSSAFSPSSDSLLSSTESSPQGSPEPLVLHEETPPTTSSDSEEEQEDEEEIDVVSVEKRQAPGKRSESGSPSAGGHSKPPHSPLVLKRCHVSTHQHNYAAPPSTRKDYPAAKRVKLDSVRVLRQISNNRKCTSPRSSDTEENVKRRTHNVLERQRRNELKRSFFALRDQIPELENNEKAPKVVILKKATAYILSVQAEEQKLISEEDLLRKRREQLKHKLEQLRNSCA
# Outline: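 HepG2 cells transiently transfected with multiple cis-promoter-driven reporter transcription units, so endogenous TF activity is read. After 24 h compound exposure, reporter mRNA was quantified by RT-PCR, 6-FAM labelling, HpaI digestion and capillary electrophoresis; bidirectional fit versus DMSO.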
# [3] = ATG_NRF2_ARE_CIS: Attagene CIS-FACTORIAL HepG2 Assay for human Nuclear Factor Erythroid 2 Related Factor 2 (NFR2) response to Antioxidant Response Elements (ARE) (AID 2282992); settings: HepG2 Attagene ARE/NRF2 reporter, transcription factor activity; actives raise or lower the signal
# Outline: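 Using transiently transfected HepG2 cells exposed for 24 h, reporter mRNA levels were determined by RT-PCR with fluorescent primer extension and capillary electrophoresis, analysed for gain or loss of signal against DMSO.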
# [4] = ATG_Oct_MLP_CIS: Attagene CIS-FACTORIAL HepG2 Assay for human Octamer-Binding Transcription Factor (Oct) (AID 2282993); settings: HepG2 Attagene cis-factorial Oct reporter, mRNA; actives raise or lower the signal
# Outline: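 After 24 h compound exposure, transfected HepG2 cells were lysed for total RNA; reporter-specific cDNA was PCR-amplified, fluorescently labelled and sized by capillary electrophoresis. Bidirectional curve fitting used DMSO as baseline.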
# [5] = target: Cellular tumor antigen p53 (Homo sapiens) (UniProt P04637); experiment: ATG_p53_CIS: Attagene CIS-FACTORIAL HepG2 Assay for human p53 Transcription Factor (AID 2282994); settings: HepG2 p53 cis-element reporter, Attagene mRNA; actives raise or lower the signal
# Sequence of Cellular tumor antigen p53 (Homo sapiens) (P04637 whole entry, looked up, the tested form may be a part): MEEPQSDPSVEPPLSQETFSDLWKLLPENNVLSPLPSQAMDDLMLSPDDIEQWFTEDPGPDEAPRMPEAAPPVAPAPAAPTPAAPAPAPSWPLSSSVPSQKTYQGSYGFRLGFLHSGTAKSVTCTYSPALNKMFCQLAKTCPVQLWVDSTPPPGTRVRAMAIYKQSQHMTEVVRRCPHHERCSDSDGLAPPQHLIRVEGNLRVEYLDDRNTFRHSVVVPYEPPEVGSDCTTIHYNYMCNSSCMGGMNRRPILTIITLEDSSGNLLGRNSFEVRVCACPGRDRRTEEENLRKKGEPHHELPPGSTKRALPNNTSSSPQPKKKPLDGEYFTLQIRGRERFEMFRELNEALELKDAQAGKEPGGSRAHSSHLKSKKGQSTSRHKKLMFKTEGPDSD
# Outline: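 In HepG2 cells, reporter transcription units under cis-regulatory promoters were transiently introduced. Following 24 h treatment, RNA was processed to labelled, digested cDNA fragments read by capillary electrophoresis; fitting was bidirectional versus DMSO.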
# [6] = target: Peroxisome proliferator-activated receptor gamma (Homo sapiens) (UniProt P37231); experiment: ATG_PPARg_TRANS: Attagene TRANS-FACTORIAL HepG2 Assay for human Peroxisome Proliferator-activated Receptor-gamma (PPARg) (AID 2283007; active means hit-call score of the fitted dose curve at least 0.9, where 1 is the maximum)
# Sequence of Peroxisome proliferator-activated receptor gamma (Homo sapiens) (P37231 whole entry, looked up, the tested form may be a part): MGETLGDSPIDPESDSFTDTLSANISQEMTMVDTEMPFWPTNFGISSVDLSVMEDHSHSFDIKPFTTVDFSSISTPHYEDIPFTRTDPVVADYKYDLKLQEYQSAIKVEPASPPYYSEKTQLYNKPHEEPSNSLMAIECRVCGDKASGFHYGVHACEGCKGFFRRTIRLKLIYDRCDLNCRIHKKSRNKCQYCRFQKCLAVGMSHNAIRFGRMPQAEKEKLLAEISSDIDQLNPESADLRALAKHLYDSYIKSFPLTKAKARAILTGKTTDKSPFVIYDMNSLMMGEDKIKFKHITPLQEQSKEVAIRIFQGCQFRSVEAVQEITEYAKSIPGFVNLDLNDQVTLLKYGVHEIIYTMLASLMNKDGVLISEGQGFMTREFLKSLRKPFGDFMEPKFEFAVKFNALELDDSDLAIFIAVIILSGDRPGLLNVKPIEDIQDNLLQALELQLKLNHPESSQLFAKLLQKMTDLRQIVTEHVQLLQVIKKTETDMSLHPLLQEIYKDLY
# Outline: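 Endpoint reflects upward reporter mRNA change versus DMSO controls. Setup: transiently transfected HepG2, GAL4-UAS reporters driven by chimeric NR-Gal4, 24 h incubation, RT-PCR with capillary electrophoresis read-out.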
# [7] = target: Nuclear receptor subfamily 1 group I member 2 (Homo sapiens) (UniProt O75469); experiment: ATG_PXR_TRANS: Attagene TRANS-FACTORIAL HepG2 Assay for human Pregnane X Receptor (PXR) (AID 2283008; active means hit-call score of the fitted dose curve at least 0.9, where 1 is the maximum)
# Sequence of Nuclear receptor subfamily 1 group I member 2 (Homo sapiens) (O75469 whole entry, looked up, the tested form may be a part): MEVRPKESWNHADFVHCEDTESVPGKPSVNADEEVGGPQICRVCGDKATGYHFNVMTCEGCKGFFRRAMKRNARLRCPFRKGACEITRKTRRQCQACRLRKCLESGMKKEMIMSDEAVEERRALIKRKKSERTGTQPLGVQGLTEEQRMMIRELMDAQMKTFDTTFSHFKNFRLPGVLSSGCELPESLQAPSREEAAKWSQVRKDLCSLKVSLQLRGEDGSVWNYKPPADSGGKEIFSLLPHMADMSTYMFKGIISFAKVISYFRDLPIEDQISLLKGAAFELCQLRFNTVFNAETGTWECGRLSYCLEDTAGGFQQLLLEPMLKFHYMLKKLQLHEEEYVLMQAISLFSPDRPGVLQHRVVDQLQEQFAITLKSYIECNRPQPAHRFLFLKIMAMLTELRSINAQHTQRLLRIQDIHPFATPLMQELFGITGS
# Outline: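 Multiplexed TRANS reporter panel in HepG2; this component tracks PXR-Gal4-driven reporter mRNA after 24 h dosing, measured by RT-PCR with capillary electrophoresis fluorescence, fitted against DMSO.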
# [8] = target: human Retinoic Acid Receptor gamma (RARg), RARG (gene 5916) (UniProt P13631); experiment: ATG_RARg_TRANS: Attagene TRANS-FACTORIAL HepG2 Assay for human Retinoic Acid Receptor gamma (RARg) (AID 2283009; active means hit-call score of the fitted dose curve at least 0.9, where 1 is the maximum)
# Sequence of human Retinoic Acid Receptor gamma (RARg), RARG (gene 5916) (P13631 whole entry, looked up, the tested form may be a part): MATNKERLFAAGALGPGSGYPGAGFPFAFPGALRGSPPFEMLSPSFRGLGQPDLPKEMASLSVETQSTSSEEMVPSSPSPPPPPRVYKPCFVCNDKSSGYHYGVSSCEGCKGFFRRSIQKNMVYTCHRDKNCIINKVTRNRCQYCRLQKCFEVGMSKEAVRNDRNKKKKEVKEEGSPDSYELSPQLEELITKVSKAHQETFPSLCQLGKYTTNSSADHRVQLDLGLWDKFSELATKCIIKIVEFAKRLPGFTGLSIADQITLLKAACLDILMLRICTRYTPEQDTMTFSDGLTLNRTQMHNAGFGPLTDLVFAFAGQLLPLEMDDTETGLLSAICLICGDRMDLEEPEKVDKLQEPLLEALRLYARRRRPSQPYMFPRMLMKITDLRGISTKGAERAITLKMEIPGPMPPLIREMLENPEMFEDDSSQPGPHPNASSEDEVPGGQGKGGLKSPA
# Outline: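 Gain-of-signal relative to DMSO is reported from fluorescent capillary electrophoresis of RT-PCR reporter products. These came from HepG2 cells expressing transfected RARg-GAL4 chimeras with UAS reporters, harvested 24 h after dosing.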
# [9] = target: human RAR-related Orphan Receptor beta (RORb), RORB (gene 6096) (UniProt Q92753); experiment: ATG_RORb_TRANS: Attagene TRANS-FACTORIAL HepG2 Assay for human RAR-related Orphan Receptor beta (RORb) (AID 2283010; active means hit-call score of the fitted dose curve at least 0.9, where 1 is the maximum)
# Sequence of human RAR-related Orphan Receptor beta (RORb), RORB (gene 6096) (Q92753 whole entry, looked up, the tested form may be a part): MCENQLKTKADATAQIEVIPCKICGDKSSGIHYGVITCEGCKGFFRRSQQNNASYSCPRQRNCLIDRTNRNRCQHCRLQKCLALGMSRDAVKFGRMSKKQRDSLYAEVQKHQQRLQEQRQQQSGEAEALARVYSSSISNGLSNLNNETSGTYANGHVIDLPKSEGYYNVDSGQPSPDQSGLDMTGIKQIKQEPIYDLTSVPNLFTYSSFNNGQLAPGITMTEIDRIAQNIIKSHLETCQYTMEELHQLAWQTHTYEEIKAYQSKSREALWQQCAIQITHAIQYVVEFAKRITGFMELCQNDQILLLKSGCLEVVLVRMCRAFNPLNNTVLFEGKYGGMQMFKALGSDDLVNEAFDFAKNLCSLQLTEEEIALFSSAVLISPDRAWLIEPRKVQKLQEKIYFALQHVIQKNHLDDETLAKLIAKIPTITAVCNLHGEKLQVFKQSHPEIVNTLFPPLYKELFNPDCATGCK
# Outline: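 Multiplexed transcription-factor reporter assay: HepG2 cells transiently carrying NR-Gal4/GAL4-UAS constructs, 24 h treatment, mRNA quantified by RT-PCR plus capillary electrophoresis fluorescence; activity scored as induction over DMSO.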
# [10] = target: human Peroxisome Proliferator-activated Receptor alpha (PPARa), PPARA (gene 5465) (UniProt Q07869); experiment: ATG_PPARa_TRANS: Attagene TRANS-FACTORIAL HepG2 Assay for human Peroxisome Proliferator-activated Receptor alpha (PPARa) (AID 2283001; active means hit-call score of the fitted dose curve at least 0.9, where 1 is the maximum)
# Sequence of human Peroxisome Proliferator-activated Receptor alpha (PPARa), PPARA (gene 5465) (Q07869 whole entry, looked up, the tested form may be a part): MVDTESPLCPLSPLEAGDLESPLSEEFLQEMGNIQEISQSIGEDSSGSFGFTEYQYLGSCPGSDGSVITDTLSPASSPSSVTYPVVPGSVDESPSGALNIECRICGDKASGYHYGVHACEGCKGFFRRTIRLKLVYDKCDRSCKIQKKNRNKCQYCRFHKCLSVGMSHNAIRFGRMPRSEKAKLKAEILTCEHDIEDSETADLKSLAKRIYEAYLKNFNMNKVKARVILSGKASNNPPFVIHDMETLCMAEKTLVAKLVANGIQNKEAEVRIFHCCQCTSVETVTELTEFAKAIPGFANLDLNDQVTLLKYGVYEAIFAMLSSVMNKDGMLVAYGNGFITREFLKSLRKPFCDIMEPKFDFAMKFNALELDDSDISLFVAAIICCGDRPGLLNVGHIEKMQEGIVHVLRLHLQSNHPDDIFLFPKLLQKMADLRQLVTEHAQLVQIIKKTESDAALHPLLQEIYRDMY
# Outline: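 Exposure: 24 h, transiently transfected HepG2 cells. Endpoint: GAL4-UAS reporter mRNA, RT-PCR with capillary electrophoresis fluorescence. Baseline: DMSO; increases fitted.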
# [11] = target: human Retinoic Acid Receptor beta (RARb), RARB (gene 5915) (UniProt P10826); experiment: ATG_RARb_TRANS: Attagene TRANS-FACTORIAL HepG2 Assay for human Retinoic Acid Receptor beta (AID 2283004; active means hit-call score of the fitted dose curve at least 0.9, where 1 is the maximum)
# Sequence of human Retinoic Acid Receptor beta (RARb), RARB (gene 5915) (P10826 whole entry, looked up, the tested form may be a part): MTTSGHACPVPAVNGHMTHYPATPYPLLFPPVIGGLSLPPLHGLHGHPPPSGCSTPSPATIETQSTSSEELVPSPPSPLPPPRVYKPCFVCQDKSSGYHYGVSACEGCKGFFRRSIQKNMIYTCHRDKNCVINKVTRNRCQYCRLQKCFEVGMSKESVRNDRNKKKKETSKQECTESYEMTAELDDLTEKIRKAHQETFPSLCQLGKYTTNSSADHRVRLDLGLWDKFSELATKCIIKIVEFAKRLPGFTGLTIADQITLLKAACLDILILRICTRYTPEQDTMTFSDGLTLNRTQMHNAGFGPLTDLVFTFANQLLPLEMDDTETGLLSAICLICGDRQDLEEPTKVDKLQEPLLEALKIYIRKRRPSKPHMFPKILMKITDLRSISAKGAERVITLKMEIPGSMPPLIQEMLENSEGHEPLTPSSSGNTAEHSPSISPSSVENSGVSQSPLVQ
# Outline: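 Fluorescent capillary-electrophoresis detection of GAL4-UAS reporter mRNA defines the endpoint, with induction over DMSO-treated wells scored as activity. Transiently transfected human hepatoma HepG2 cells expressing exogenous NR–Gal4 proteins are exposed to test chemicals for 24 h.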
# [12] = target: Retinoic acid receptor alpha (Homo sapiens) (UniProt P10276); experiment: ATG_RARa_TRANS: Attagene TRANS-FACTORIAL HepG2 Assay for human Retinoic Acid Receptor alpha (RARa) (AID 2283005; active means hit-call score of the fitted dose curve at least 0.9, where 1 is the maximum)
# Sequence of Retinoic acid receptor alpha (Homo sapiens) (P10276 whole entry, looked up, the tested form may be a part): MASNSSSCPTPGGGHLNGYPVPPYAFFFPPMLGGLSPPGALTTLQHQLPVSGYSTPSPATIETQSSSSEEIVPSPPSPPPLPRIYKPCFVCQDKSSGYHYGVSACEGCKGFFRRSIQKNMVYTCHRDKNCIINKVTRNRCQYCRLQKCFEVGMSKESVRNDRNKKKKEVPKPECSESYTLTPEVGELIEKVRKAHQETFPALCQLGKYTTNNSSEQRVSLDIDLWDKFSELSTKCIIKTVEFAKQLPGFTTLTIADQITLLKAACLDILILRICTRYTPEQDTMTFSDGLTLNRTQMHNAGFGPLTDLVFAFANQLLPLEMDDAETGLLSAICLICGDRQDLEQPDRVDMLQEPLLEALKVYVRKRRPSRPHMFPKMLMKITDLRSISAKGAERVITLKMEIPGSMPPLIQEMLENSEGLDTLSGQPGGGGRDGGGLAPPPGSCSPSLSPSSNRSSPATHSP
# Outline: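 HepG2 cells transiently transfected with multiple reporter units expressing chimeric RARα-GAL4 fusion, with GAL4-UAS-driven reporters. After 24 h compound exposure, reporter mRNA induction quantified by RT-PCR and capillary electrophoresis with fluorescent labeling; gain-of-signal fitted relative to DMSO control.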
# [13] = target: human Peroxisome Proliferator-activated Receptor delta (PPARd), PPARD (gene 5467) (UniProt Q03181); experiment: ATG_PPARd_TRANS: Attagene TRANS-FACTORIAL HepG2 Assay for human Peroxisome Proliferator-activated Receptor delta (PPARd) (AID 2283002; active means hit-call score of the fitted dose curve at least 0.9, where 1 is the maximum)
# Sequence of human Peroxisome Proliferator-activated Receptor delta (PPARd), PPARD (gene 5467) (Q03181 whole entry, looked up, the tested form may be a part): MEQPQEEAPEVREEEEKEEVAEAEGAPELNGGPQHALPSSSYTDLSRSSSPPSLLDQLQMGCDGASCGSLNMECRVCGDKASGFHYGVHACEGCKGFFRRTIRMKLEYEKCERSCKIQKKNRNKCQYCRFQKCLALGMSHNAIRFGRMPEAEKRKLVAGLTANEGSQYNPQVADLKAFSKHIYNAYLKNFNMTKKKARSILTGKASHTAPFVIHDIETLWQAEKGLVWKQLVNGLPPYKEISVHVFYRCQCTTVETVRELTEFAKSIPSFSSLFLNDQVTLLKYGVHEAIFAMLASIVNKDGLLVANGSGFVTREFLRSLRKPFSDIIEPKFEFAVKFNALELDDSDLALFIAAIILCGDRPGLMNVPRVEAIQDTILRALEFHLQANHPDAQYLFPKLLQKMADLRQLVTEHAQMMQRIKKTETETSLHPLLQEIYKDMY
# Outline: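 HepG2 cells transiently transfected with multiplexed GAL4-UAS reporter units and exogenous chimeric NR-Gal4 proteins; 24 h compound exposure. Reporter mRNA measured by RT-PCR, 6-FAM labelling, HpaI digestion and capillary electrophoresis; gain of signal versus DMSO.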
structure (smiles),measurement,setting,value
Nc1ccc2c(O)cc(S(=O)(=O)O)cc2c1,outcome,[1],inactive
same,outcome,[2],inactive
same,outcome,[3],inactive
same,outcome,[4],inactive
same,outcome,[5],inactive
same,outcome,[6],inactive
same,outcome,[7],inactive
same,outcome,[8],inactive
same,outcome,[9],inactive
CCOc1ccc(NC(=O)CC(C)=O)cc1,outcome,[1],inactive
same,outcome,[2],inactive
same,outcome,[3],inactive
same,outcome,[4],inactive
same,outcome,[10],inactive
same,outcome,[11],inactive
same,outcome,[7],inactive
same,outcome,[9],inactive
CCCC(=O)c1ccccc1,outcome,[1],inactive
same,outcome,[2],inactive
same,outcome,[3],inactive
same,outcome,[4],inactive
same,outcome,[5],inactive
same,outcome,[6],inactive
same,outcome,[7],inactive
same,outcome,[9],inactive
OCc1ccc(Cl)cc1Cl,outcome,[1],inactive
same,outcome,[2],inactive
same,outcome,[3],inactive
same,outcome,[4],inactive
same,outcome,[5],inactive
same,outcome,[10],inactive
same,outcome,[12],inactive
same,outcome,[7],inactive
CCCCCCCCN1CCCC1=O,outcome,[1],inactive
same,outcome,[2],inactive
same,AC50,[3],66.8 µM (active)
same,outcome,[4],inactive
same,AC50,[5],72.6 µM (active)
same,outcome,[6],inactive
same,AC50,[7],7.53 µM (active)
same,outcome,[8],inactive
CC/C=C\CCOC(=O)CC,outcome,[1],inactive
same,outcome,[2],inactive
same,outcome,[3],inactive
same,outcome,[4],inactive
same,outcome,[5],inactive
same,outcome,[10],inactive
same,outcome,[7],inactive
CC(O)C1CCCCC1 (stereo not drawn),outcome,[1],inactive
same,outcome,[2],inactive
same,outcome,[3],inactive
same,outcome,[4],inactive
same,outcome,[10],inactive
same,outcome,[12],inactive
same,outcome,[6],inactive
same,outcome,[8],inactive
CCc1ncc(C)[nH]1,outcome,[1],inactive
same,outcome,[2],inactive
same,outcome,[3],inactive
same,outcome,[4],inactive
same,outcome,[5],inactive
same,outcome,[13],inactive
same,outcome,[6],inactive
same,outcome,[7],inactive
CCC(=O)OCCOc1ccccc1,outcome,[1],inactive
same,outcome,[2],inactive
same,outcome,[3],inactive
same,outcome,[4],inactive
same,outcome,[10],inactive
CCCCCCOC(=O)CCC,outcome,[1],inactive
same,outcome,[2],inactive
same,outcome,[3],inactive
same,outcome,[4],inactive
same,outcome,[5],inactive
same,outcome,[11],inactive
same,outcome,[12],inactive
same,AC50,[7],15.1 µM (active)
same,outcome,[8],inactive
CCCC(=O)OCCc1ccccc1,outcome,[1],inactive
same,outcome,[2],inactive
same,outcome,[3],inactive
same,outcome,[4],inactive
same,outcome,[5],inactive
same,outcome,[7],inactive
same,outcome,[9],inactive
CC1(C)O[C@@H]2C[C@H]3[C@@H]4CCC5=CC(=O)C=C[C@]5(C)[C@@]4(F)[C@@H](O)C[C@]3(C)[C@]2(C(=O)CO)O1,outcome,[1],inactive
same,outcome,[2],inactive
same,outcome,[3],inactive
same,outcome,[4],inactive
same,outcome,[5],inactive
same,outcome,[13],inactive
same,AC50,[7],4.98 µM (active)
same,outcome,[9],inactive
